PubChem BioAssay (Tox21)
Several values for one entry are separate records, joined by “and”; a condition that tells them apart may be missing. Equal values may be shown once. Records with an inconclusive call do not appear. Activity calls are given as the source filed them. Unless noted, the call rests on the fitted dose curve; in most records, active means well fitted curve in the direction sought with a large enough effect in the repeat runs; inconclusive means weak or mixed curves; inactive means no such curve, though single readings can be large; an effect the other way counts as inactive or inconclusive.

Columns and labels:
[1] = qHTS assay to identify small molecule agonists of the estrogen receptor alpha (ER-alpha) signaling pathway in the presence of an antagonist - cell viability counter screen (AID 1259386); further: nearly all actives have a fitted effect of over 30% in size; further: potency means the concentration at half of the fitted maximal effect
How it was run: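 Compounds tested at 15 concentrations for 22 h at 37C alongside 10.0nM (final) ICI-182,780 antagonist, in VM7Luc4E2 cells grown in phenol red-free, charcoal-stripped medium. Viability read by CellTiter-Fluor fluorescence after 1 h reagent incubation.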

[2] = molecular target: Progesterone receptor (Homo sapiens) (UniProt P06401); assay: qHTS assay to identify small molecule agonists of the progesterone receptor (PR) signaling pathway (AID 1346784; calls by dose curve; further: on the % scale 0 is the no-effect control and ±100 the full control effect; nearly all actives have a fitted effect of over 30% in size)
How it was run: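 PR-UAS-bla HEK 293T cells carrying a UAS-driven beta-lactamase reporter were seeded in medium with 2% charcoal-stripped FBS, preincubated 6 hr at 37C, then exposed to compounds in DMSO for 16 hr; agonism was read by LiveBLAzer B/G FRET fluorescence.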

[3] = qHTS assay to identify small molecule agonists of the progesterone receptor (PR) signaling pathway - cell viability counter screen (AID 1346799; calls by dose curve; further: nearly all actives have a fitted effect of over 45% in size; further: potency means the concentration at half of the fitted maximal effect)
How it was run: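 PR-UAS-bla HEK293T cells, 3,000 per well in medium with 2% charcoal-stripped FBS, were preincubated 6 hr at 37C, then exposed to compounds for 16 hr; viability was read as CellTiter-Glo luminescence after 30 min at room temperature.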

[4] = qHTS assay to identify small molecule antagonists of the TGF-beta/Smad signaling pathway - cell viability counter screen (AID 1346824); further: nearly all actives have a fitted effect of over 50% in size; further: potency means the concentration at half of the fitted maximal effect; on viability change, negative = cytotoxic: on the % scale 0 is the no-effect control and ±100 the full control effect
How it was run: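 SBE-bla HEK 293T cells were plated overnight at 37 C, then given compounds in DMSO plus TGF-beta1 (added as 0.25 ng/mL solution) for 5 hr. After the bla read, CellTiter-Glo was added to the same wells and luminescence read after 30 min at room temperature.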

[5] = qHTS assay to identify small molecule agonists of the TGF-beta/Smad signaling pathway - cell viability counter screen (AID 1346829); further: nearly all actives have a fitted effect of over 45% in size; further: potency means the concentration at half of the fitted maximal effect
How it was run: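 Compound-treated SBE-bla HEK 293T cells (5 hr, 37 C) were assessed for viability with CellTiter-Glo in parallel with the reporter read.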

[6] = qHTS assay to identify small molecule agonists of the TGF-beta/Smad signaling pathway (AID 1346859; active means well fitted activation curve with a large enough effect in the signal ratio in the repeat runs, not every such curve was filed as active; the % refers to the signal ratio; further: series mostly up to about 77 µM; on the % scale 0 is the no-effect control and ±100 the full control effect)
How it was run: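 HEK 293T cells stably carrying a beta-lactamase reporter driven by the Smad binding element were seeded overnight, exposed to DMSO-dissolved compounds for 5 hr at 37 C, 5% CO2, then loaded with FRET substrate for 2 hr at room temperature.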

[7] = Human pregnane X receptor (PXR) small molecule agonists, qHTS cell viability counter screen (AID 1346977); further: nearly all actives have a fitted effect of over 50% in size; further: potency means the concentration at half of the fitted maximal effect
How it was run: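 PXR-Luc HepG2 cells in medium with 5% charcoal-stripped FBS were pre-incubated 5hr, then exposed to compounds for 24hr at 37C. Viability was read in the same wells by CellTiter-Fluor fluorescence, reagent added after 23hr with a 1hr incubation.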

[8] = Caspase-3/7 induction in HepG2 cells by small molecules, qHTS assay (AID 1346978); further: nearly all actives have a fitted effect of over 15% in size; further: potency means the concentration at half of the fitted maximal effect
How it was run: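 Wild-type HepG2 cells (2,000/well) were settled 5 h at 37 C, 5% CO2, then exposed to compounds in DMSO for 17 h. Caspase-3/7 activity was read by luminescence 30 min after adding Caspase-Glo 3/7 reagent at room temperature.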

[9] = Caspase-3/7 induction in CHO-K1 cells by small molecules, qHTS cell viability counter screen (AID 1346979); further: nearly all actives have a fitted effect of over 35% in size; further: potency means the concentration at half of the fitted maximal effect
How it was run: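 Wild-type CHO-K1 cells were seeded at 1,500 per well, rested 5hr at 37 C, then exposed to compounds in DMSO. After 16hr, CellTiter-Fluor reagent was added and fluorescence read 1hr later as the viability measure.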

[10] = Caspase-3/7 induction in CHO-K1 cells by small molecules, qHTS assay (AID 1346980); further: on the % scale 0 is the no-effect control and ±100 the full control effect; nearly all actives have a fitted effect of over 15% in size
How it was run: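 Wild-type cells were seeded at 1,500 per well and settled 5 hr at 37 C, 5% CO2, then exposed to DMSO-dissolved compounds for 17 hr. Caspase-Glo 3/7 reagent was added, and luminescence was read after 30min at room temperature.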

[11] = Caspase-3/7 induction in HepG2 cells by small molecules, qHTS cell viability counter screen (AID 1346981); further: nearly all actives have a fitted effect of over 30% in size; further: potency means the concentration at half of the fitted maximal effect
How it was run: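 CellTiter-Fluor fluorescence measured viability in the same wells used for Caspase-Glo 3/7. HepG2 (wild type) at 2,000 cells/well were pre-incubated 5 hr, dosed, and given reagent at 16 hr, with 1 hr further at 37C.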

[12] = molecular target: Nuclear receptor subfamily 1 group I member 2 (Homo sapiens) (UniProt O75469); assay: Human pregnane X receptor (PXR) small molecule agonists, qHTS assay (AID 1346982); further: nearly all actives have a fitted effect of over 35% in size; further: potency means the concentration at half of the fitted maximal effect
How it was run: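 Agonist mode: luminescence from ONE-Glo after 24 h compound exposure at 37C in HepG2 cells carrying hPXR-responsive CYP3A4 luciferase, plated in charcoal-stripped serum medium 5 h beforehand.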

[13] = molecular target: Cytochrome P450 2D6 (Homo sapiens) (UniProt P10635); assay: Cytochrome P450 Family 2 Subfamily D Member 6 (CYP2D6) small molecule antagonists: luciferase reporter qHTS assay (AID 1671196); further: nearly all actives have a fitted effect of over 50% in size; further: potency means the concentration at half of the fitted maximal effect
How it was run: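 CYP2D6 activity was followed as luminescence from its luciferin product after a 1 h NADPH-driven reaction at room temperature. Enzyme-substrate mix and compound were pre-incubated for 10 min, and the signal was read 20 min after adding detection reagent.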

[14] = molecular target: Progesterone receptor (Homo sapiens) (UniProt P06401); assay: qHTS assay to identify small molecule antagonists of the progesterone receptor (PR) signaling pathway (AID 1346795; active means well fitted inhibition curve with a large enough effect in the signal ratio in the repeat runs, not every such curve was filed as active; the % refers to the signal ratio; further: potency means the concentration at half of the fitted maximal effect)
How it was run: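 PR-UAS-bla HEK293T cells carrying a UAS-driven beta-lactamase reporter were plated in medium with 2% charcoal-stripped FBS and rested 6 hr at 37C. Compounds were added with 1 nM R5020 (final) for 16 hr, then FRET substrate loaded 2 hr at room temperature.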

[15] = molecular target: Thyrotropin-releasing hormone receptor (Homo sapiens) (UniProt P34981); assay: qHTS assay to identify small molecule antagonists of the thyrotropin-releasing hormone receptor (TRHR) signaling pathway (AID 1346877; active means well fitted inhibition curve with a large enough effect in the repeat runs, not every such curve was filed as active; further: series mostly up to about 51 µM; on the % scale 0 is the no-effect control and ±100 the full control effect)
How it was run: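 Antagonist mode: after a 5 min room-temperature compound exposure, cells were stimulated with 1 nM (final) TRH. Dye-loaded TRHR-HEK293 cells were used, and calcium-dependent fluorescence was followed for 3 min, with 15-point titrations run in triplicate.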

[16] = molecular target: Thyrotropin-releasing hormone receptor (Homo sapiens) (UniProt P34981); assay: qHTS assay to identify small molecule agonists of the thyrotropin-releasing hormone receptor (TRHR) signaling pathway (AID 1346891; calls by dose curve; further: series mostly up to about 58 µM; on the % scale 0 is the no-effect control and ±100 the full control effect)
How it was run: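 TRHR-expressing HEK293 cells were plated 18 h at 37 °C/5% CO2, loaded with calcium dye 2 h at 37 °C, then given compound in DMSO; fluorescence was read kinetically for 3 min at 1 s intervals.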

[17] = molecular target: Nuclear receptor subfamily 1 group I member 2 (Rattus norvegicus) (UniProt Q9R1A7); assay: Rat pregnane X receptor (rPXR) activation by small molecules, qHTS assay (AID 1346983); conditions: rPXR luciferase reporter cells, One-Glo luminescence, 24 h; max activation: stronger effect = higher value; further: on the % scale 0 is the no-effect control and ±100 the full control effect; nearly all actives have a fitted effect of over 20% in size
How it was run: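 Cell-based rPXR luciferase reporter assay, 2,000 cells per well, rested 5hr at 37 C before compound addition in DMSO, then 24 hr at 37 C. One-Glo reagent was added and luminescence read after 30 min at room temperature.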

[18] = molecular target: Nuclear receptor subfamily 1 group I member 2 (Homo sapiens) (UniProt O75469); assay: Human pregnane X receptor (PXR) activation by small molecules, qHTS assay (AID 1346985); further: nearly all actives have a fitted effect of over 40% in size; further: potency means the concentration at half of the fitted maximal effect
How it was run: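 DPX-2 cells (HepG2 co-transfected with a PXR response element and a CYP3A4-promoter luciferase construct) were seeded at 2,000 per well, rested 5 hr at 37C, then exposed to DMSO-dissolved compounds for 24 hr. Activation was read as luciferase luminescence.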

[19] = qHTS assay to identify small molecule antagonists of the progesterone receptor (PR) signaling pathway - cell viability counter screen (AID 1346798); further: nearly all actives have a fitted effect of over 50% in size; further: potency means the concentration at half of the fitted maximal effect
How it was run: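 PR-UAS-bla HEK293T cells in medium with 2% charcoal-stripped FBS were treated with compounds plus R5020 for 16 hr at 37C. Cell viability was then read by CellTiter-Glo luminescence after 30 min at room temperature in the same wells.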

Nuclear receptor subfamily 1 group I member 2 (Rattus norvegicus), sequence (Q9R1A7 whole entry, looked up): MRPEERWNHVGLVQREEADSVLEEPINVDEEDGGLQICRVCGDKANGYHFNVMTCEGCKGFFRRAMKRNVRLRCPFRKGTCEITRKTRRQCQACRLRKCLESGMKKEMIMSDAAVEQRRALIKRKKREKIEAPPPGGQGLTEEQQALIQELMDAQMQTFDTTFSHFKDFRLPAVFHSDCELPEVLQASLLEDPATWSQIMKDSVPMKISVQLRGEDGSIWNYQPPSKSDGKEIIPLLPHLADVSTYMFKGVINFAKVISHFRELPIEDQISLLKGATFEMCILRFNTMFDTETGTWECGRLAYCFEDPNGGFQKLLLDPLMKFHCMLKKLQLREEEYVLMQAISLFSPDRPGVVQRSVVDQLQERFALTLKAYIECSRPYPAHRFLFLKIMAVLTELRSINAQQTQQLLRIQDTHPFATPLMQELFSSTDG
Progesterone receptor (Homo sapiens), sequence (P06401 whole entry, looked up): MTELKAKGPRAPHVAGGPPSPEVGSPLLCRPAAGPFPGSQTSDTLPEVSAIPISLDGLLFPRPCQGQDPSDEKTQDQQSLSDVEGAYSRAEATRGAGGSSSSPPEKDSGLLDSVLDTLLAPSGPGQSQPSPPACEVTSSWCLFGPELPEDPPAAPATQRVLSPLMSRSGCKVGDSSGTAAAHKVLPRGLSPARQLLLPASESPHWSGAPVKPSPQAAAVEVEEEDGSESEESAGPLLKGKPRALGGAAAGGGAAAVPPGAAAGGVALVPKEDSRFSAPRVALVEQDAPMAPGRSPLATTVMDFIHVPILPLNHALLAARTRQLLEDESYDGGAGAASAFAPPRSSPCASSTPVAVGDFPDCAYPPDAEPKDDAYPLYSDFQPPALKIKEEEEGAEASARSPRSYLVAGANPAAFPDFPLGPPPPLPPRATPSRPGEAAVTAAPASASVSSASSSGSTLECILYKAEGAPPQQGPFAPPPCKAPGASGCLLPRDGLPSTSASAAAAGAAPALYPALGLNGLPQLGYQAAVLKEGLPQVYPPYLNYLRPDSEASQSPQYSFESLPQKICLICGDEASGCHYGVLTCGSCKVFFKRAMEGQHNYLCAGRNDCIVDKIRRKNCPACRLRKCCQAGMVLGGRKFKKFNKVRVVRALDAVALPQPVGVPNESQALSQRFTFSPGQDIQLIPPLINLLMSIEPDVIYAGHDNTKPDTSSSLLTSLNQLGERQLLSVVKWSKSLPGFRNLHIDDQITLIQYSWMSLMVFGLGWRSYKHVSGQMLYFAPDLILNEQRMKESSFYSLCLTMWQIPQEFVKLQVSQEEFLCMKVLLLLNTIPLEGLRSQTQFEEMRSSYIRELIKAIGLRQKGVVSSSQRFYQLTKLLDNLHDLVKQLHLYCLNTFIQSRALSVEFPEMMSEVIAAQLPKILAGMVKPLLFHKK
Cytochrome P450 2D6 (Homo sapiens), sequence (P10635 whole entry, looked up): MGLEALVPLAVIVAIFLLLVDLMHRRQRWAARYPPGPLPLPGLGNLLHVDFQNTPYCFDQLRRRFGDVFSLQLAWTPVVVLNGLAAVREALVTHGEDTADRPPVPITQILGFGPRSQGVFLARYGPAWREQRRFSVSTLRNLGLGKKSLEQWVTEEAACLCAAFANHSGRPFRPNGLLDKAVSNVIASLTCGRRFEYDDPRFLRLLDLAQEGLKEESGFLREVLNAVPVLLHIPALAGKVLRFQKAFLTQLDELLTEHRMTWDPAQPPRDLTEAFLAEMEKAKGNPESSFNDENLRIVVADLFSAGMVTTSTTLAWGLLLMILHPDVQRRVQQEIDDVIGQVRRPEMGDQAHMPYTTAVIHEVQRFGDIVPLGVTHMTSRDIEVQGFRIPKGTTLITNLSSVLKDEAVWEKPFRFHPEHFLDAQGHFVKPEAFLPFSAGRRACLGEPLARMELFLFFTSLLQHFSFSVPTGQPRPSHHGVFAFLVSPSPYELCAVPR
Nuclear receptor subfamily 1 group I member 2 (Homo sapiens), sequence (O75469 whole entry, looked up): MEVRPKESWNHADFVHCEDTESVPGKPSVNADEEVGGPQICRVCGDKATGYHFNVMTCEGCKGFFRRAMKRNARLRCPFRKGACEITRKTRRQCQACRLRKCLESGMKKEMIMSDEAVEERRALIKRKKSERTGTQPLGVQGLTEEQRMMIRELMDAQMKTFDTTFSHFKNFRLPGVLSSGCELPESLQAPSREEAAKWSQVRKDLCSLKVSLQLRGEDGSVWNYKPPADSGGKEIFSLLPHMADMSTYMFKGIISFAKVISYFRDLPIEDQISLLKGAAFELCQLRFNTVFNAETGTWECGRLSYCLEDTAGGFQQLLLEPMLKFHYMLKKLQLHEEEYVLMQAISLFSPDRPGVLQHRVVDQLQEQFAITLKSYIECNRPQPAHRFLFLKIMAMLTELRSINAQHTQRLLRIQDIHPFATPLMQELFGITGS
Thyrotropin-releasing hormone receptor (Homo sapiens), sequence (P34981 whole entry, looked up): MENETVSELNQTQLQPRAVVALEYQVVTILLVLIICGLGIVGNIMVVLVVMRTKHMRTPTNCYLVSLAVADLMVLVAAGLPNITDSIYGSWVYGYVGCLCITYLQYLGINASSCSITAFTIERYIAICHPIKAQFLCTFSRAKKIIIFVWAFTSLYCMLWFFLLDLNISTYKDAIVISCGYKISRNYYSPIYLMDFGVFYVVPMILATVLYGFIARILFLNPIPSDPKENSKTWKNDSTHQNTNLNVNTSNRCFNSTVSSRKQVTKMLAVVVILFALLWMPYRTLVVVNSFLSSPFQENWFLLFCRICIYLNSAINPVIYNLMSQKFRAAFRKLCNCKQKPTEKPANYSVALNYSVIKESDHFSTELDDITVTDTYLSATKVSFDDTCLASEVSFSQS

C=C(C)C(=O)OCC[N+](C)(C)C
inactive: Potency [1] | Potency [2] | Potency [3] | Potency [4] | Potency [5] | Potency [6] | Potency [7] | Potency [8] | Potency [10] | Potency [11] | Potency [12] | Potency [13]
active: Potency [9] 68.3 µM

Oc1c(Cl)cc(Cl)c2cccnc12
inactive: Potency [1] | Potency [2] | Potency [4] | Potency [5] | Potency [15] | Potency [16] | Potency [10] | Potency [11] | max activation [17] 4.53%
active: Potency [14] 841 nM | Potency [9] 11.9 µM | Potency [12] 26.6 µM | Potency [18] 28.2 µM

CSc1ccc(/C=C2/C(C)=C(CC(=O)O)c3cc(F)ccc32)cc1
inactive: Potency [1] | Potency [2] | Potency [19] | Potency [3] | Potency [4] | Potency [5] | Potency [15] | Potency [16] | Potency [7] | Potency [9] | Potency [10] | Potency [11] | Potency [12]

Nc1cc(C(F)(F)F)ccc1S
inactive: Potency [1] | Potency [2] | Potency [4] | Potency [5] | Potency [6] | Potency [15] | Potency [7] | Potency [8] | Potency [11]
active: Potency [19] 13.3 µM | Potency [9] 26.6 µM | Potency [12] 13.3 µM

O=c1[nH]sc2cc(Cl)ccc12
inactive: Potency [1] | Potency [2] | Potency [3] | Potency [4] | Potency [5] | Potency [6] | Potency [15] | Potency [16] | Potency [10] | Potency [11] | Potency [12]
active: Potency [9] 26.6 µM

[O-][n+]1ccccc1SSc1cccc[n+]1[O-]
inactive: activation [2] -12.3% [at 19 µM] | viability change, negative = cytotoxic [4] -6.42% [at 15.8 µM] | activation [6] -0.0146% [at 15.8 µM] | activity, negative = inhibition [15] -2.61% [at 10.5 µM] | activation [16] 5.02% [at 11.8 µM] | caspase-3/7 activation [10] -5.93% [at 19 µM] | activation [12] -49.4% [at 19 µM] | max activation [17] -9.36%
active: Potency [1] 8.2 µM | Potency [19] 0.116 µM | Potency [3] 0.116 µM | Potency [7] 0.184 µM | Potency [8] 0.291 µM | Potency [9] 0.073 µM | Potency [11] 4.11 µM | Potency [18] 11.2 µM | Potency [13] 2.13 µM

O=C(c1ccc(F)cc1)C1CCN(CCn2c(=O)[nH]c3ccccc3c2=O)CC1
inactive: Potency [1] | Potency [2] | Potency [19] | Potency [3] | Potency [4] | Potency [5] | Potency [7] | Potency [9] | Potency [10] | Potency [11] | Potency [12]

CCC(CN)=C(c1ccccc1)c1ccccc1
inactive: Potency [1] | Potency [2] | Potency [19] | Potency [3] | Potency [4] | Potency [5] | Potency [6] | Potency [15] | Potency [8] | Potency [10] | Potency [11]
active: Potency [13] 4.36 µM

CC[C@H](c1ccc(O)cc1)[C@@H](CC)c1ccc(O)cc1
inactive: Potency [1] | Potency [2] | Potency [4] | Potency [6] | Potency [7] | Potency [8] | Potency [11] | max activation [17] -4.59% | Potency [13]
active: Potency [14] 7.7 µM and 7.5 µM | Potency [9] 68.6 µM | Potency [12] 61.1 µM

NNc1nc(-c2ccc([N+](=O)[O-])cc2)cs1
active: Potency [1] 24.3 µM | Potency [7] 27.3 µM | Potency [9] 27.3 µM | Potency [11] 30.6 µM | Potency [13] 14.2 µM
inactive: Potency [2] | Potency [19] | Potency [4] | Potency [6] | Potency [15] | Potency [16] | Potency [8] | Potency [10]

Cn1cc(C(=O)[C@@H]2CCc3nc[nH]c3C2)c2ccccc21
inactive: Potency [1] | Potency [2] | Potency [4] | Potency [5] | Potency [6] | Potency [15] | Potency [8] | Potency [9] | Potency [10] | Potency [11] | Potency [12] | max activation [17] -0.66% | Potency [18]
active: Potency [19] 23.7 µM | Potency [13] 17.4 µM

CC(C)(C)CC(C)(C)c1ccc(OCCOCC[N+](C)(C)Cc2ccccc2)cc1
inactive: Potency [2] | Potency [6] | Potency [8]
active: Potency [1] 61.1 µM | Potency [19] 54.4 µM | Potency [3] 48.5 µM | Potency [4] 48.9 µM | Potency [5] 43.6 µM | Potency [9] 61.1 µM | Potency [11] 61.1 µM

O=c1[nH]cnc2nc[nH]c12
inactive: Potency [1] | Potency [2] | Potency [19] | Potency [3] | Potency [5] | Potency [6] | Potency [15] | Potency [16] | Potency [7] | Potency [8] | Potency [10] | Potency [11] | Potency [12] | max activation [17] -3.71% | Potency [18]

O=[N+]([O-])c1cc(Cl)c(Cl)c(Cl)c1Cl
active: Potency [9] 60.9 µM | Potency [12] 60.9 µM
inactive: Potency [1] | Potency [2] | Potency [19] | Potency [3] | Potency [4] | Potency [5] | Potency [15] | Potency [16] | Potency [7] | Potency [8] | Potency [10] | Potency [11] | Potency [13]
